{
  "source": "PubChem BioAssay (Tox21)",
  "note": "Where “and” joins values, the source holds several entries; their conditions need not be identical. Identical values can stand only once. Results filed as inconclusive are left out. A number with no mark means an inactive call. Calls of active or inactive are those of the source. Calls come from the whole dose curve. % is set by controls: 0 for no effect and ±100 for the full control effect; potency is the fitted concentration of half-maximal effect.",
  "data": [
    {"target": "Acetylcholinesterase (Homo sapiens) (UniProt P22303)", "sequence (P22303 whole entry, looked up)": "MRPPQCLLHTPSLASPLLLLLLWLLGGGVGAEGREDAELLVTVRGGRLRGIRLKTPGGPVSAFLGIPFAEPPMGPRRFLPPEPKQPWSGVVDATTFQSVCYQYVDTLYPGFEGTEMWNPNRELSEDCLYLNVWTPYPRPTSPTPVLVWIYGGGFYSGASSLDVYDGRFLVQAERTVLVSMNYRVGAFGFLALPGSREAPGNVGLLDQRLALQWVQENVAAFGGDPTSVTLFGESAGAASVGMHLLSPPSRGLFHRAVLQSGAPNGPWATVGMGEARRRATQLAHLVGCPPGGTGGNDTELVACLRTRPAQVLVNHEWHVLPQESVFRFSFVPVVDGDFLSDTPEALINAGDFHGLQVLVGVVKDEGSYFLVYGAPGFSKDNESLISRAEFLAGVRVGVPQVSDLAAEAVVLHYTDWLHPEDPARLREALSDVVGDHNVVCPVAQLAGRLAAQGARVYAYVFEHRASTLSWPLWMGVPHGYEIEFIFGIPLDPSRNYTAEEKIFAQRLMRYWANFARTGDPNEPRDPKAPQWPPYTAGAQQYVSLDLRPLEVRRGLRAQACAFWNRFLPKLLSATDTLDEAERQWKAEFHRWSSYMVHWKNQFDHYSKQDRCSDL", "assay": "Acetylcholinesterase (AChE) small molecule antagonists: fluorescence cell-based qHTS assay (AID 1347398); note: nearly all actives have a fitted effect of over 50% in size", "details": "SH-SY5Y cells; Potency: AChE activity; series mostly up to 115 µM; activity change, negative = inhibition: at the top concentration", "text": "National Center for Advancing Translational Sciences [NCATS]\nDivision of Preclinical Innovation [DPI]\nU.S. Environmental Protection Agency [EPA]\nNational Institutes of Environmental Health Sciences [NIEHS]\nNational Toxicology Program [NTP]\nU.S. Food and Drug Administration [FDA]\nAcetylcholinesterase (AChE) is the primary cholinesterase in the body that hydrolyzes a key neurotransmitter, acetylcholine. Inhibition of AChE activity can lead to neurotoxicity. Known inhibitors of AChE include organophosphorous pesticides (OP), chemical warfare agents, drugs, and various phytochemicals.\nA homogenous cell-based assay using Amplitetrade mark Fluorimetric Acetylcholinesterase Assay Kit *Green Fluorescence* (AAT Bioquest, Sunnyvale, CA) was used to evaluate the chemicals in the Tox21 10K library that inhibit AChE activity. The assay uses Thiolite Green to quantify the thiocholine produced from the hydrolysis of acetylthiocholine by AChE from the SH-SY5Y cells. AChE can hydrolyze acetylthiocholine to create thiocholine. Thiolite Green is fluorescent when reacting with thiocholine. It has spectral properties similar to those of fluorescein. The fluorescence intensity of Thiolite Green is used to measure AChE activity. Its signal can be easily read by a fluorescence microplate reader at Ex/Em = 490/520 nm.\nTox21 Assay Protocol Summary:\nFor cell-based AChE assay, 2,000 SH-SY5Y cells in 4 uL/well were dispensed into black, clear-bottom 1536-well plates using a Multidrop Combi (Thermo Scientific) dispenser. The assay plates were incubated overnight at 37 C to allow cells to attach to the wells, followed by the transfer of 23 nL compound or DMSO (vehicle control) by a Pintool station (Wako Automation, CA). The plates were incubated for 30 min at 37 C and 5% CO2, followed by the addition of 4 uL of detection cocktail solution (ThioliteGreen, acetylthiocholine) into each well using Flying Reagent Dispenser (Beckman Coulter, CA) and then following 40 min incubation at room temperature. Fluorescent intensity (Ex/Em = 490/520 nm) was measured using an Envision plate reader (PerkinElmer, MA).", "values": [
      {"smiles": "CN1[C@@H]2CC[C@H]1CC(OC(=O)c1cc(Cl)cc(Cl)c1)C2", "note": "(stereo not given in full)", "activity change, negative = inhibition": "-21% [at 53.7 µM]"},
      {"smiles": "CCOc1nc(F)cc2nc(S(=O)(=O)Nc3c(Cl)cccc3Cl)nn12", "activity change, negative = inhibition": "-0.997%"},
      {"smiles": "O=C1CN=C(c2ccccc2)c2cc(Cl)ccc2N1CC1CC1", "Potency": "29.7 µM (active)"},
      {"smiles": "CC(Cl)C(C)Cl", "note": "(stereo not given)", "activity change, negative = inhibition": "2.58%"},
      {"smiles": "ClCCCCBr", "activity change, negative = inhibition": "-0.23%"},
      {"smiles": "CCOC(=O)COc1cc(-c2nn(C)c(OC(F)F)c2Cl)c(F)cc1Cl", "activity change, negative = inhibition": "-1.61%"},
      {"smiles": "c1ccoc1", "activity change, negative = inhibition": "4.55%"},
      {"smiles": "CC(Cl)Cl", "activity change, negative = inhibition": "-0.0422%"},
      {"smiles": "c1ccc(CN2CCNCC2)cc1", "activity change, negative = inhibition": "6.68% [at 293 µM]"},
      {"smiles": "C=CC(=O)OCC(C)O", "note": "(stereo not given)", "activity change, negative = inhibition": "4.94%"},
      {"smiles": "N#CCc1ccccc1", "activity change, negative = inhibition": "0.843%"},
      {"smiles": "O=C(CBr)c1ccccc1", "activity change, negative = inhibition": "-0.686%"},
      {"smiles": "Cc1cc(=O)[nH]o1", "activity change, negative = inhibition": "-3.3%"},
      {"smiles": "C=CC[C@]1(O)CC[C@H]2[C@@H]3CCC4=CC(=O)CCC4=C3C=C[C@@]21C", "Potency": "6.92 µM (active)"},
      {"smiles": "Nc1nc(N)nc(N)n1", "activity change, negative = inhibition": "0.985%"},
      {"smiles": "Clc1ccc(C(OCCN2CCCCC2)c2ccccc2)cc1", "note": "(stereo not given)", "activity change, negative = inhibition": "-23.3% [at 53.7 µM]"},
      {"smiles": "Clc1cccc2ccccc12", "activity change, negative = inhibition": "2.43%"},
      {"smiles": "COCC(C)N(C(=O)CCl)c1c(C)csc1C", "note": "(stereo not given)", "activity change, negative = inhibition": "-13.5%"},
      {"smiles": "c1cc2ccc3cccc4ccc(c1)c2c34", "activity change, negative = inhibition": "-0.602%"},
      {"smiles": "CCOC(=O)CBr", "activity change, negative = inhibition": "-0.439%"},
      {"smiles": "CN(C)c1ccc(N(C)C)cc1", "Potency": "40 µM (active)"},
      {"smiles": "O=S(=O)(Cl)c1ccccc1", "activity change, negative = inhibition": "0.734%"},
      {"smiles": "NNC(=O)c1cccnc1", "activity change, negative = inhibition": "-12.9%"},
      {"smiles": "CC(=O)NC1CCSC1=O", "note": "(stereo not given)", "activity change, negative = inhibition": "3.34% [at 53.7 µM]"},
      {"smiles": "O=S(=O)(O)C(F)(F)C(F)(F)C(F)(F)C(F)(F)F", "activity change, negative = inhibition": "8.34%"},
      {"smiles": "CCOP(=O)(OCC)SCCSCC", "Potency": "3.03 µM (active) and 10 µM (active)"},
      {"smiles": "O=C(Nc1ccccc1)Nc1cnns1", "activity change, negative = inhibition": "0.117%"},
      {"smiles": "ClCC(Br)CBr", "note": "(stereo not given)", "activity change, negative = inhibition": "5.1%"},
      {"smiles": "CC(O)(CS(=O)(=O)c1ccc(F)cc1)C(=O)Nc1ccc(C#N)c(C(F)(F)F)c1", "note": "(stereo not given)", "activity change, negative = inhibition": "-8.15% [at 53.7 µM]"},
      {"smiles": "O=Cc1ccc2c(c1)OCO2", "activity change, negative = inhibition": "-2.11%"},
      {"smiles": "O=C(Nc1ccccc1)Nc1ccnc(Cl)c1", "activity change, negative = inhibition": "-10.3%"},
      {"smiles": "O=C1C(Cl)C(CCl)CN1c1cccc(C(F)(F)F)c1", "note": "(stereo not given)", "activity change, negative = inhibition": "-6.53%"},
      {"smiles": "O=[N+]([O-])c1cc(C(F)(F)F)cc([N+](=O)[O-])c1Cl", "activity change, negative = inhibition": "4.74%"},
      {"smiles": "CC1(C)CCC(Cc2ccc(Cl)cc2)C1(O)Cn1cncn1", "note": "(stereo not given)", "activity change, negative = inhibition": "-5.99%"},
      {"smiles": "CCCCCCCCCC(=O)O[C@H]1CC[C@H]2[C@@H]3CCC4=CC(=O)CC[C@@H]4[C@H]3CC[C@]12C", "activity change, negative = inhibition": "-7.29% [at 53.7 µM]"},
      {"smiles": "O=C(O)CC(Cl)C(=O)O", "note": "(stereo not given)", "activity change, negative = inhibition": "1.91%"},
      {"smiles": "C/C(=C\\c1ccccc1)[N+](=O)[O-]", "activity change, negative = inhibition": "1.24%"},
      {"smiles": "O=Cc1ccc(Cl)cc1Cl", "activity change, negative = inhibition": "3.19%"},
      {"smiles": "CC(C)(OO)c1ccccc1", "activity change, negative = inhibition": "-1.87%"},
      {"smiles": "O=S1(=O)OC(c2cc(Br)c(O)c(Br)c2)(c2cc(Br)c(O)c(Br)c2)c2ccccc21", "activity change, negative = inhibition": "-8.37%"}
    ]}
  ]
}
